# From PubChem BioAssay AID2662 (National Center for Advancing Translational Sciences (NCATS), 2010)
# Among all 290,000 compounds or so, about 110 (0.038%) were called active. Another 3% or so got no clear call; they are omitted. This is one part of a sample in which actives are shown more often than they occur. Calls come from the whole dose curve; as a rule, active = well fitted inhibition curve with a large enough effect in the polarisation, with a control signal flat (not every such curve was filed as active); inconclusive = small, poorly fitted or top-dose-only effect, or effect the other way, or a change in a side signal; inactive = no such curve, though single readings can be large or run the other way; the % refers to the polarisation.
# Target: Histone-lysine N-methyltransferase 2A (Homo sapiens) (UniProt Q03164)
# Sequence (Q03164 whole entry, looked up, the tested form may be a part): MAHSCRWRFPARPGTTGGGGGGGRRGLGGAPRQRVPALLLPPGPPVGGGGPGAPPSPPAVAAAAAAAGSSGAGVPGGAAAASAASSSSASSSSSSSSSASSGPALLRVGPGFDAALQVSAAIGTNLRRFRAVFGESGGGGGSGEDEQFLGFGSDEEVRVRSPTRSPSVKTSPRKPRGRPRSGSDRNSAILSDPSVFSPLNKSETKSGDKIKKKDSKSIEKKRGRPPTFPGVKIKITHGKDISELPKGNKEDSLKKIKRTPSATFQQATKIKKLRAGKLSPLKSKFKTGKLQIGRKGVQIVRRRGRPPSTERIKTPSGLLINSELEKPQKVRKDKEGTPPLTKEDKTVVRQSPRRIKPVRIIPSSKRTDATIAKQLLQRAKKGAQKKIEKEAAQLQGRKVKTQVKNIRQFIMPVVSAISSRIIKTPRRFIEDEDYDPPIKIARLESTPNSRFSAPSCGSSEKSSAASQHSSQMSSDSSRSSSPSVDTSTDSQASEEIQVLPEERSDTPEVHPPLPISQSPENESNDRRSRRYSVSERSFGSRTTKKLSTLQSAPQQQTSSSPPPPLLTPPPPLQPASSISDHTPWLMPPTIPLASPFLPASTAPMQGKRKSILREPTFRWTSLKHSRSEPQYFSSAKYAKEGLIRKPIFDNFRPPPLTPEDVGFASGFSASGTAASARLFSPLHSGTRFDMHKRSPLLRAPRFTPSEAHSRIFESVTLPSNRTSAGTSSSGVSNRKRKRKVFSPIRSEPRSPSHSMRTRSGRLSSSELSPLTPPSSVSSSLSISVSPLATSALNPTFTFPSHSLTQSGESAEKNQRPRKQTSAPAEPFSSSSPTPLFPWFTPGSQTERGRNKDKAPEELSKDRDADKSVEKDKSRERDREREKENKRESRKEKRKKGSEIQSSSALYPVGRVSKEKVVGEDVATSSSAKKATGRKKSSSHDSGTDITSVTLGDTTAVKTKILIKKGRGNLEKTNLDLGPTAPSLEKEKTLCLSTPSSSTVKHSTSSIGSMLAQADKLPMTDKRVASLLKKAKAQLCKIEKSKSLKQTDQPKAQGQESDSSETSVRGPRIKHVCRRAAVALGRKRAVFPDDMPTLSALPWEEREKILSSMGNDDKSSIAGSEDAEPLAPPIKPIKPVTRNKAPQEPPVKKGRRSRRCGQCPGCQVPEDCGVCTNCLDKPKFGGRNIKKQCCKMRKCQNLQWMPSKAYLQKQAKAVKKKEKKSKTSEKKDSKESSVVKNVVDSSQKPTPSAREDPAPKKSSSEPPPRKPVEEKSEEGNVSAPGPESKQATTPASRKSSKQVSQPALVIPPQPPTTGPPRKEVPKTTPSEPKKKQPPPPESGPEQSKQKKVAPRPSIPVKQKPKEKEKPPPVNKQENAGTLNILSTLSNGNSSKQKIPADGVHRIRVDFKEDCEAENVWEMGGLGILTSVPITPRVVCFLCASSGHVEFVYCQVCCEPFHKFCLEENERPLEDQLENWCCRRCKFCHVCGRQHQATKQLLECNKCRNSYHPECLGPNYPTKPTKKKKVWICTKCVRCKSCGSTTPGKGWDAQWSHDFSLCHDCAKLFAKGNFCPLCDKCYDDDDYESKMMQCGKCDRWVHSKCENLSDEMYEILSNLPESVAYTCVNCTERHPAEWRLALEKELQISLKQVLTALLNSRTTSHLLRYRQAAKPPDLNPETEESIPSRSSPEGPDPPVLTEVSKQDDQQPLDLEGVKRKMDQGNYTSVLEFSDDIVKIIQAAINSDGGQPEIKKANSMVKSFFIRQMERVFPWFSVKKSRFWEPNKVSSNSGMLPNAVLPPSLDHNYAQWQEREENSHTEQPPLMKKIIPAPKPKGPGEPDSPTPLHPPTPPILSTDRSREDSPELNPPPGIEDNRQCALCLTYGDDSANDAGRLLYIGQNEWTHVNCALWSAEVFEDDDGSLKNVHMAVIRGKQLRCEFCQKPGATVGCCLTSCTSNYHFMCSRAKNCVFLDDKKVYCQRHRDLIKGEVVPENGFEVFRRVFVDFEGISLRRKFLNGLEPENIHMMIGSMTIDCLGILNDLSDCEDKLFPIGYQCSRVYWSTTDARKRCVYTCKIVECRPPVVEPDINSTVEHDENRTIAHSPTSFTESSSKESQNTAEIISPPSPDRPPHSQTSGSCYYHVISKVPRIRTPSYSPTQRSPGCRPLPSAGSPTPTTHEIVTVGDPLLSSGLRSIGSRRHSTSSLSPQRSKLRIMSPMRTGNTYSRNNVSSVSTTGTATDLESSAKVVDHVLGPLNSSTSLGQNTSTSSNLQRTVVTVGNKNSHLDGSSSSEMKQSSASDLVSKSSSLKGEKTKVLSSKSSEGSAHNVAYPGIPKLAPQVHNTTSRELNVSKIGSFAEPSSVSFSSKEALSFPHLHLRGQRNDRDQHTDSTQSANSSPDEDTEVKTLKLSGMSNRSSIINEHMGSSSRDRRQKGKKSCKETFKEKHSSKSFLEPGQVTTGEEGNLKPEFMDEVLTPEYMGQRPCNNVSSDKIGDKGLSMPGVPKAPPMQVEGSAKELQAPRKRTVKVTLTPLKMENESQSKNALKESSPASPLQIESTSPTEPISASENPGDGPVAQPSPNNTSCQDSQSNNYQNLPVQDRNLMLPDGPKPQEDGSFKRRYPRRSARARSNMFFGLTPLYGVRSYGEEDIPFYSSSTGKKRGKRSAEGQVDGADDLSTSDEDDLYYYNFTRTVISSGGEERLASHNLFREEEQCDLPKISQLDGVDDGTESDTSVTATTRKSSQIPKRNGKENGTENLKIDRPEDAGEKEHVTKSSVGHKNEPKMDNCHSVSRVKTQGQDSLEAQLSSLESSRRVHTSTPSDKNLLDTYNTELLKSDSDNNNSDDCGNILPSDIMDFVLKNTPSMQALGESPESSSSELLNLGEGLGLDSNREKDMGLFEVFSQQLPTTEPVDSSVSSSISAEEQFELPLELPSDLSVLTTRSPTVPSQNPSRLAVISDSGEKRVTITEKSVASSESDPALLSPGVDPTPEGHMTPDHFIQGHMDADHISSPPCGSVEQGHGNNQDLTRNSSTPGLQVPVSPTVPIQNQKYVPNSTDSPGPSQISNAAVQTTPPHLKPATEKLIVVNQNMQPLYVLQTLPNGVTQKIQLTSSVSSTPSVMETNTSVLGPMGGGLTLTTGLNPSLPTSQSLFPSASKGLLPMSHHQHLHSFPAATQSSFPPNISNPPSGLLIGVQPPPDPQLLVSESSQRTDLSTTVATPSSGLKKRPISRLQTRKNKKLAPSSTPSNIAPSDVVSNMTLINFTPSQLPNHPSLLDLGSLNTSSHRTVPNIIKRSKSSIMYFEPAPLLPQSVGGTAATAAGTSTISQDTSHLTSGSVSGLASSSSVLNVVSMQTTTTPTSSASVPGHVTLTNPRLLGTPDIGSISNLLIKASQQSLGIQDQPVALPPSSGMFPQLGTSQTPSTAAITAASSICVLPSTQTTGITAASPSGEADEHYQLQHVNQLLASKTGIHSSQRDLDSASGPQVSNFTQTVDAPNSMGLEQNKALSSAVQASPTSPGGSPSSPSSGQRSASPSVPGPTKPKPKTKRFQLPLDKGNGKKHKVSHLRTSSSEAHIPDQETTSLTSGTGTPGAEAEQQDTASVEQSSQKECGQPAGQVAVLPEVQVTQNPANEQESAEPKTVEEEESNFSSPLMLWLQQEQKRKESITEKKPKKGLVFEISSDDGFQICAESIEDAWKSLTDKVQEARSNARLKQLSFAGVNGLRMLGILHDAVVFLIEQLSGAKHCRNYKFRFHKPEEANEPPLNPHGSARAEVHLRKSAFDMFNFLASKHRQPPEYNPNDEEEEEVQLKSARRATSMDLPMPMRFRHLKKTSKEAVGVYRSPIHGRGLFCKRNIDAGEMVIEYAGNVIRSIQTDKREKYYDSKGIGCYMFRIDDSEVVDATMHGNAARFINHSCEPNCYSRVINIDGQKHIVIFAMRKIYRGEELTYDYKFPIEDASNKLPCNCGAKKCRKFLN
# Test: qHTS Fluorescence Polarization Assay for Inhibitors of MLL CXXC domain - DNA interaction
# Settings: MLL-CXXC / FITC-HOXA9 DNA fluorescence polarization; series mostly up to 115 µM; activity change, negative = inhibition: at the top concentration
# From the text: NIH Chemical Genomics Center [NCGC] NIH Molecular Libraries Probe Production centers Network [MLPCN] MLPCN Grant: DA027717-01A1 Assay Submitter (PI): John Bushweller NCGC Assay Overview: The MLL (Mixed Lineage Luekemia) gene is involved in chromosomal translocation that results in either acute lymphoid leukemia (ALL) or acute myeloid leukemia (AML). Chromasomal translocation of MLL gene is responsible for the fusion of N-terminal MLL to more than 60 different partner genes in frame. Many of the MLL partner genes contain transcription activation domains or function as transcriptional activators. Despite the heterogeneity of fusion partners, the N-terminus of MLL fusion proteins always consists of the N-terminal menin binding motif and the CXXC domain. The MLL-CXXC domain specifically recognizes unmethylated CpG sequences of the HOX-A gene. Disruption of the MLL-CXXC and HOX-A gene interaction leads to down regulation of HOX-A gene expression and may potentially reverse leukemogenesis. We have miniaturized and optimized an in-vitro assay to screen for inhibitors of the MLL-CXXC domain and HOX-A DNA interaction, which could have utility in MLL fusion leukemias.
# The affinity purified MLL-CXXC domain, unlabeled HOX-A9 DNA strand, fluorescein (FLSN) labeled HOX-A9 DNA strand were kindly supplied by the laboratory of Dr. John Bushweller, University of Virginia. All reagents were stored in single use aliquots at -80C. Assay Reagents: Assay buffer: 50 mM TRIS-HCl pH 7.5, 50 mM NaCl, 1 mM DTT. Add 0.05% BSA prior to reaction setup. Assay Procedure: 1.Dispense 1 ul of a 7 uM MLL-CXXC solution prepared in assay buffer into column 1-48. 2.Transfer 23 nl of compounds and unlabeled HOX-A9 per well. 3.Incubate for 5 minutes at ambient. 4.Dispense 1ul of a 50 nM FLSN-HOX-A9 solution prepared in assay buffer into columns 1-48 5.Centrifuge for 30 seconds at 1000 RPM. 6.Incubate for 30 minutes at ambient. 7.Read using the Envision reader fluorescent polarization protocol.
# Potency is the fitted concentration of half-maximal effect.
Compound,Potency,"activity change, negative = inhibition"
O=C(OCC1O[C@@H](OC(=O)c2cc(O)c(O)c(O)c2)[C@@H](OC(=O)c2cc(O)c(O)c(O)c2)[C@@H](OC(=O)c2cc(O)c(O)c(O)c2)[C@@H]1OC(=O)c1cc(O)c(O)c(O)c1)c1cc(O)c(O)c(O)c1 (stereo not given in full),31.6 µM (active),
CN1CCCC(=C(c2cccs2)c2cccs2)C1,,0.874% (inactive)
CC(C)COC(=O)n1c(=O)oc2ccc(S(=O)(=O)N3CCCCC3)cc21,,56.4% (inactive)
CCOC(=O)C(NS(=O)(=O)c1ccc(C)cc1)(C(F)(F)F)P(=O)(OCC(C)C)OCC(C)C (stereo not given),,35.1% (inactive)
COC([CH2][Hg])CNC(=O)c1ccccc1OCC(=O)O (stereo not given),,0.129% (inactive)
